# The supplement of paper PMC11624193, “Coupling cellular drug-target engagement to downstream pharmacology with CeTEAM” (Nature Communications, 2024)
# Structures can show the parent of a compound that is named as a salt.
# Molecular target: PARP1 L713F-nLuc biosensor (HCT116) (UniProt P09874)
# Assay: PARP1 L713F-nLuc/akaLuc ratio relative to DMSO control (biosensor stabilization) (fold change); higher = more PARP1 biosensor stabilization (target engagement / stabilizer), active = hit call of the paper
# Details: stock concentration (mM; final µM = stock mM x 1): 10; 24 h;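 active = log2 fold change beyond 2 SD from the library mean after excluding viability outliers; inactive = within 2 SD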
# Chain of PARP1 L713F-nLuc biosensor (HCT116) (P09874 whole entry L713F, looked up): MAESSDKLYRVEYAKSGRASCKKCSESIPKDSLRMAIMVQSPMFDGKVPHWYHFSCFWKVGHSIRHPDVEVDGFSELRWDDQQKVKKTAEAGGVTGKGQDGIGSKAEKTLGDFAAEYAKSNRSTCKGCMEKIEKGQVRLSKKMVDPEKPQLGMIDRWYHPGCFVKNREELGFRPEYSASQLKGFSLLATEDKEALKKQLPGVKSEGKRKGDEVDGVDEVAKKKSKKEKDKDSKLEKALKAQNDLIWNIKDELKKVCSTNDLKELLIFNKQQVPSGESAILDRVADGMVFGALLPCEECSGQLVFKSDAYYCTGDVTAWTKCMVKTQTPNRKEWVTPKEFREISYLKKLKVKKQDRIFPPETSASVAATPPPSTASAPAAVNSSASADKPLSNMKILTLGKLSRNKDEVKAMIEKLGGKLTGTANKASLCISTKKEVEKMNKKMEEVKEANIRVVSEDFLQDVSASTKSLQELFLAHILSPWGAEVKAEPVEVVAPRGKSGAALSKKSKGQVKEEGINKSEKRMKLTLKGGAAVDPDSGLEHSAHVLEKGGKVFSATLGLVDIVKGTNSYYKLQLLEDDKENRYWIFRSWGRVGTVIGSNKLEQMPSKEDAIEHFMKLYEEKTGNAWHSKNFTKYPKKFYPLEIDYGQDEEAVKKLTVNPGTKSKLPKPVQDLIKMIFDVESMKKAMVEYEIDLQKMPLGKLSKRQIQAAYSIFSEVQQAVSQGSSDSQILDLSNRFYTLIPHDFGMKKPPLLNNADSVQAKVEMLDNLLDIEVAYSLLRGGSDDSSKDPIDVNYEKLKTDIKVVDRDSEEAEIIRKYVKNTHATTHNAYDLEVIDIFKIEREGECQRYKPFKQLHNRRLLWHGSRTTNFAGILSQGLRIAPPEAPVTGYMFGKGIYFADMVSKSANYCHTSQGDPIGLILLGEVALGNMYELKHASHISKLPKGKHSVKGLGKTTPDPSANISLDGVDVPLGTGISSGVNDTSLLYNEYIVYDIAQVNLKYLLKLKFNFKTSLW
row,SMILES,PARP1 L713F-nLuc/akaLuc ratio
1,NC(=O)c1ccccc1Nc1ccccc1,0.795 (inactive)
2,c1cc(-c2cnn3cc(-c4ccc(OCCN5CCCCC5)cc4)cnc23)ccn1 [Dorsomorphin],1.11 (inactive)
3,COc1cccc(-n2c(=O)[nH]c3cc(Cl)n(-c4ccc(-c5cccc(OC)c5O)cc4)c3c2=O)c1,0.814 (inactive)
4,CNC(=O)c1nnc(NC(=O)C2CC2)cc1Nc1cccc(-c2ncn(C)n2)c1OC [Deucravacitinib],0.748 (inactive)
5,Nc1nc2[nH]cnc2c(=S)[nH]1 [Thioguanine],1.03 (inactive)
6,CN1CC[C@@H](NC(=O)Nc2ccc(C#N)cc2)C[C@@H]1c1nc2ccccc2[nH]1,0.89 (inactive)
7,NC(=O)NO [Hydroxyurea],0.953 (inactive)
8,COc1cc2c(Nc3ccc(NC(=O)c4ccccc4)cc3)ncnc2cc1OCCCN1CCOCC1,0.809 (inactive)
9,CC(=O)N1CCN([C@H]2CCC[C@@H](NC(=O)c3cc4c(F)ccc(C)c4[nH]3)C2)CC1,1.5 (inactive)
10,FC(F)c1nc2ccccc2n1-c1nc(N2CCOCC2)nc(N2CCOCC2)n1,0.962 (inactive)
11,NC(=O)C1CCN(CC(=O)Nc2ccc(Br)cc2)CC1,0.965 (inactive)
12,O=C(Nc1cccc(Nc2nccc(Nc3cccc(C(F)(F)F)c3)n2)c1)C1CC1 [Aurora kinase inhibitor-3],1.49 (inactive)
13,COc1cc2c(NC3CCN(C(C)C)CC3)nc(N3CCC(F)(F)CC3)nc2cc1OCCCN1CCCC1,1.03 (inactive)
14,CC[C@H](C)[C@H](NC(=O)[C@H](CCCCN)NC(=O)[C@H](CC(C)C)NC(=O)[C@@H]1CCCN1C(=O)[C@H](CCC(=O)O)NC(=O)[C@H](Cc1ccc(O)cc1)NC(=O)[C@@H](NC(=O)[C@H](CO)NC(=O)CNC(=O)[C@H](CO)NC(=O)[C@H](CCCN=C(N)N)NC(=O)[C@H](CCCCN)NC(=O)[C@@H](NC(=O)[C@@H](N)CCCN=C(N)N)[C@@H](C)O)C(C)C)C(=O)O [Malantide],1.76 (inactive)
15,CCCCCCCc1ccc(CCc2cccc(O)c2C(=O)O)cc1,0.768 (inactive)
16,CNC(=O)N1N=C(c2ccc(N3CCN(C)CC3)cc2)c2cc(OC)c(OC)cc2C[C@H]1C,1.27 (inactive)
17,CC(C)(CCCCCC(O)CCCCCC(C)(C)C(=O)O)C(=O)O [Bempedoic acid],1.02 (inactive)
18,N#Cc1cc2cc(CN3CCC(Nc4ncnc5sc(CC(F)(F)F)cc45)CC3)c(O)cc2n1Cc1cn[nH]c1,0.315 (active)
19,O=C(O)CCNc1cc(N2CCc3ccccc3CC2)nc(-c2ccccn2)n1,0.92 (inactive)

row,SMILES,PARP1 L713F-nLuc/akaLuc ratio
1,CC[C@]1(O)C[C@H]2CN(CCc3c([nH]c4ccccc34)[C@@](C(=O)OC)(c3cc4c(cc3OC)N(C=O)[C@H]3[C@@](O)(C(=O)OC)[C@H](OC(C)=O)[C@]5(CC)C=CCN6CC[C@]43[C@@H]65)C2)C1 [Vincristine sulfate],0.783 (inactive)
2,O=C(/C=C/c1ccc(O)c(O)c1)c1ccc(O[C@@H]2O[C@H](CO)[C@@H](O)[C@H](O)[C@H]2O)c(O)c1O [Marein],0.984 (inactive)
3,CC1=C(/C=C/C(C)=C/C=C/C(C)=C/C(=O)O)C(C)(C)CCC1 [Tretinoin],0.599 (inactive)
4,Cc1ccc(OCCSc2ncccn2)c(Br)c1 [ZLN024 (hydrochloride)],0.863 (inactive)
5,O=C(NCCCc1ccccc1)c1cccc(-c2cc(O)c3ncccc3c2)c1,0.729 (inactive)
6,O=c1[nH]c(=O)n([C@H]2C[C@H](O)[C@@H](CO)O2)cc1F [Floxuridine],0.549 (inactive)
7,C=CC(=O)N1CCC[C@@H](n2nc(-c3ccc(Oc4ccccc4)cc3)c3c(N)ncnc32)C1,0.773 (inactive)
8,COc1cc(C(=O)N2C[C@H](N)CC[C@@H]2C)cc2nc(-c3cc4cccnc4n3CC3CC3)n(C)c12 [BMS-P5 (free base)],0.878 (inactive)
9,CNCc1ccc(-c2[nH]c3cc(F)cc4c3c2CCNC4=O)cc1 [Rucaparib],5.36 (active)
10,O=C(c1ccc(Cl)cc1Cl)n1nnc2ccccc21,0.91 (inactive)
11,O=C(COc1cccc2c(=O)[nH]ccc12)c1ccccc1,1.08 (inactive)
12,CC(C)=CCC/C(C)=C/Cc1c(O)c(CC=C(C)C)c2c(c1O)C(=O)C1=C[C@@H]3C[C@H]4C(C)(C)O[C@@](C/C=C(/C)C(=O)O)(C3=O)[C@@]14O2 [Gambogenic acid],1.04 (inactive)
13,CC[C@H](C)n1cc(C)c2c(C(=O)NCc3c(C)cc(C)[nH]c3=O)cc(-c3ccc(N4CCNCC4)nc3)cc21,1.03 (inactive)
14,N[C@H]1C(O)O[C@H](CO)[C@@H](O)[C@@H]1O (some centres not stated) [Glucosamine],1.02 (inactive)
15,Cc1cnc(Nc2ccc(OCCN3CCCC3)cc2)nc1Nc1cccc(S(=O)(=O)NC(C)(C)C)c1,0.333 (active)
16,CC(=O)N[C@@H](CCCCN)C(=O)Nc1ccc2c(C)cc(=O)oc2c1,0.736 (inactive)
17,"Cc1cc(Nc2cc(N3CCN(C)CC3)nc(Sc3ccc(NC(=O)C4CC4)cc3)n2)n[nH]1 [Tozasertib (VX-680, MK-0457)]",0.821 (inactive)
18,CC(C)(O)CC(=O)NCCn1ccc2ncnc(Nc3ccc(Oc4cccc(C(F)(F)F)c4)c(Cl)c3)c21,0.662 (inactive)
